Experimental data from PubChem BioAssay (Tox21).
Values joined by “and” are separate entries in the source; they are usually repeats but may differ in a detail not shown here. Identical values can stand only once. Results filed as inconclusive are left out. Where a call stands in place of a potency, no number is given. Some compounds were tested as several samples or in several runs, with calls that do not always agree. Active and inactive are the calls of the source. Calls follow the shape of the dose curve; as a rule, active = well fitted activation curve with a large enough effect in the repeat runs; inconclusive = weak or mixed curves; inactive = flat fitted curve, though single readings scatter.

Assay: A CellTox Green Cytotoxicity Assay to monitor cytotoxicity in HepG2 cells - 32 hour (AID 1224883); also: nearly all actives have a fitted effect of over 50% in size
Conditions: CellTox Green fluorescence; series mostly up to 76.8 µM
Text: National Center for Advancing Translational Sciences [NCATS]
NIH Chemical Genomics Center [NCGC]
U.S. Environmental Protection Agency [EPA]
National Institutes of Environmental Health Sciences [NIEHS]
National Toxicology Program [NTP]
Cell-based models are critical for drug discovery. Determining the natural cytotoxic effects resulting from test compounds is an essential research activity. A CellTox Green Cytotoxicity Assay to monitor cytotoxicity in real time of continues cell culture during 40 hours of the compound treatment was used to screen Tox21 10K library compounds in HepG2 cells. CellTox Green Cytotoxicity Assay is a nonlytic, homogeneous, biofluorescent method to measure cytotoxicity in cell culture after experimental manipulation. The assay system uses a proprietary asymmetric cyanine dye that is excluded from viable cells but preferentially stains the dead cell's DNA. […] Viable cells produce no appreciable increases in fluorescence. Therefore, the fluorescence signal produced by the binding interaction with dead cell DNA is proportional to cytotoxicity.
The mixture of HepG2 cell suspension and reagents were dispensed at 600cells/6 ul/well in 1536-well tissue culture treated black solid bottom plates using a Multidrop dispenser. After the assay plates were incubated at a 37 C/5% CO2 incubator for 5 hours, 23 nL of compounds dissolved in DMSO, positive and negative controls was transferred to the assay plate by a pintool work station. The plates were incubated at 37 C for 40 hours. The fluorescence intensity were measured at 0h, 8h, 16h, 24h, 32h and 40h time points using ViewLux plate reader during compound treatment.
Potency is read from the fitted curve at half-maximal effect.

Compound	Potency
CCN(CC)N=O	inactive
COP(=S)(OC)Oc1ccc([N+](=O)[O-])cc1	inactive
CCOc1cc(C=O)ccc1O	inactive
COP(=O)(OC)OC	24.7 µM (active) and inactive
O=c1oc2ccccc2c(O)c1C(CC(O)c1ccc(-c2ccc(Br)cc2)cc1)c1ccccc1 (stereo not given)	inactive
O=C(CCl)c1ccccc1	inactive
S=C1NCCN1	inactive
O=C(O)CC[N+](=O)[O-]	inactive
Cc1cc(C)cc(C)c1	inactive
O=P(O)(O)CCCl	inactive
CC(C)=CC1C(C(=O)OCc2coc(Cc3ccccc3)c2)C1(C)C (stereo not given)	inactive
CCCCCCCCOC(=O)c1ccccc1C(=O)OCCCCCCCC	inactive
CNC(=O)N(C)c1nnc(C(C)(C)C)s1	inactive
NC(=S)Nc1ccccc1	49.8 µM (active) and inactive
CC(C)(OOC(C)(C)c1ccccc1)c1ccccc1	inactive
Brc1ccc(Oc2cc(Br)c(Br)cc2Br)c(Br)c1	inactive
CCN(N=O)C(N)=O	inactive
Nc1ccc(Cl)cc1N	inactive and 23.2 µM (active)
CN(C)C(=O)Nc1ccc(Cl)cc1	inactive
c1ccc(NNc2ccccc2)cc1	inactive

Compound	Potency
C#C[C@]1(O)CC[C@H]2[C@@H]3CCC4=CC(=O)CC[C@]4(C)[C@H]3CC[C@@]21C	inactive
c1ccc(-c2cccc(-c3ccccc3)c2)cc1	inactive
Cc1c(COC(=O)[C@@H]2[C@H](/C=C(\Cl)C(F)(F)F)C2(C)C)cccc1-c1ccccc1	inactive
C=CCc1ccc2c(c1)OCO2	inactive
CC1(C)C(C=C(Cl)Cl)C1C(=O)OC(C#N)c1cccc(Oc2ccccc2)c1 (stereo not given)	inactive
c1ccc(N=Nc2ccccc2)cc1	inactive
Nc1c(Cl)cc([N+](=O)[O-])cc1Cl	inactive
CCOc1cc(Oc2ccc(C(F)(F)F)cc2Cl)ccc1[N+](=O)[O-]	inactive
C=CCc1ccc(OC)cc1	inactive
c1nc[nH]n1	inactive
Clc1nc(Cl)nc(Cl)n1	inactive
NCc1cccnc1	inactive
CCC(CC)Nc1c([N+](=O)[O-])cc(C)c(C)c1[N+](=O)[O-]	inactive
CCCCNC(=O)n1c(NC(=O)OC)nc2ccccc21	12.2 µM (active) and inactive
C[C@]12CCC(=O)C(O)=C1CC[C@@H]1[C@@H]2CC[C@]2(C)C(=O)CC[C@@H]12	inactive
N#CC(Br)Br	inactive
Cc1ccc(OP(=O)(Oc2ccc(C)cc2)Oc2ccc(C)cc2)cc1	4.89 µM (active) and inactive
Oc1c(Cl)c(Cl)c(Cl)c(Cl)c1Cl	inactive
Oc1ccc(-c2ccccc2)cc1	inactive and 49 µM (active)
CCC(=O)O[C@H]1CC[C@H]2[C@@H]3CCC4=CC(=O)CC[C@]4(C)[C@H]3CC[C@]12C	43.6 µM (active)
